Measured values reported in PubChem BioAssay (Tox21).
Where “and” joins values, the source holds several entries; their conditions need not be identical. Equal values may be shown once. Inconclusive results are not listed. Calls of active or inactive are those of the source. Calls follow the shape of the dose curve; as a rule, active = well fitted activation curve with a large enough effect in the repeat runs; inconclusive = weak or mixed curves; inactive = flat fitted curve, though single readings scatter.

Assay: A CellTox Green Cytotoxicity Assay to monitor cytotoxicity in HEK293 cells - 40 hour (AID 1224871); also: nearly all actives have a fitted effect of over 45% in size
Conditions: CellTox Green fluorescence; series mostly up to 76.8 µM; cytotoxicity increase: at the top concentration
Excerpt: National Center for Advancing Translational Sciences [NCATS]
NIH Chemical Genomics Center [NCGC]
U.S. Environmental Protection Agency [EPA]
National Institutes of Environmental Health Sciences [NIEHS]
National Toxicology Program [NTP]
Cell-based models are critical for drug discovery. Determining the natural cytotoxic effects resulting from test compounds is an essential research activity. A CellTox Green Cytotoxicity Assay to monitor cytotoxicity in real time of continues cell culture during 40 hours of the compound treatment was used to screen Tox21 10K library compounds in Hek293 cells. CellTox Green Cytotoxicity Assay is a nonlytic, homogeneous, biofluorescent method to measure cytotoxicity in cell culture after experimental manipulation. The assay system uses a proprietary asymmetric cyanine dye that is excluded from viable cells but preferentially stains the dead cell's DNA. […] Viable cells produce no appreciable increases in fluorescence. Therefore, the fluorescence signal produced by the binding interaction with dead cell DNA is proportional to cytotoxicity.
The mixture of Hek293 cell suspension and reagents were dispensed at 600cells/6 ul/well in 1536-well tissue culture treated black solid bottom plates using a Multidrop dispenser. After the assay plates were incubated at a 37 C/5% CO2 incubator for 5 hours, 23 nL of compounds dissolved in DMSO, positive and negative controls was transferred to the assay plate by a pintool work station. The plates were incubated at 37 C for 40 hours. The fluorescence intensity were measured at 0h, 8h, 16h, 24h, 32h and 40h time points using ViewLux plate reader during compound treatment.
% is scaled to controls: 0 for no effect and ±100 for the full control effect; potency is read from the fitted curve at half-maximal effect.

Row | Compound | cytotoxicity increase | Potency
1 | C[C@@H](Oc1ccc(Cl)cc1Cl)C(=O)O | 1.07% (inactive) | 
2 | Oc1c(Cl)c(Cl)cc(Cl)c1Cl |  | 42.5 µM (active)
3 | CC(C)Oc1cccc(NC(=O)c2ccccc2C(F)(F)F)c1 |  | 61.6 µM (active)
4 | CC(C)[C@H](C(=O)OC(C#N)c1cccc(Oc2ccccc2)c1)c1ccc(OC(F)F)cc1 (stereo not given in full) | -15.9% (inactive) | 
5 | Oc1c(Br)c(Br)c(Br)c(Br)c1Br | 2.97% (inactive) | 
6 | CC(C)CCCCCOC(=O)c1ccccc1C(=O)OCCCCCC(C)C | 0.572% (inactive) | 
7 | CN(C)CCc1c[nH]c2ccc(O)cc12 | 5.42% (inactive) | 
8 | CCS(=O)(=O)c1cccnc1S(=O)(=O)NC(=O)Nc1nc(OC)cc(OC)n1 | -14.1% (inactive) | 
9 | CC(=O)[O-].[Tl+] | -1.02% (inactive) | 
10 | CC1(C)CN=C(NN=C(/C=C/c2ccc(C(F)(F)F)cc2)/C=C/c2ccc(C(F)(F)F)cc2)NC1 |  | 49 µM (active)
11 | CCOC(=O)CC(=O)CCl |  | 54.9 µM (active)
12 | c1ccc2c(c1)[nH]c1cnccc12 | 7.05% (inactive) | 
13 | C1CCC2CCCCC2C1 (stereo not given) | 11.1% (inactive) | 
14 | C[C@H]1CC[C@@H]2[C@@H](C)[C@H]3[C@H](C[C@H]4[C@@H]5CC=C6CC(O[C@@H]7O[C@H](CO)[C@H](O)[C@H](O[C@@H]8O[C@H](CO)[C@@H](O)[C@H](O)[C@H]8O)[C@H]7O[C@H]7O[C@@H](C)[C@H](O)[C@@H](O)[C@H]7O)CC[C@]6(C)[C@H]5CC[C@]34C)N2C1 (stereo not given in full) |  | 7.14 µM (active)
15 | Clc1ccc(-c2ccc(Cl)c(Cl)c2Cl)c(Cl)c1Cl | 16.2% (inactive) | 
16 | [Cd+2].[Cl-].[Cl-] |  | 24.8 µM (active) and 7.76 µM (active)
17 | CCc1cc(C)cc(CC)c1-c1c(OC(=O)C(C)(C)C)n2n(c1=O)CCOCC2 | 18.9% (inactive) | 
18 | CC(C)OS(C)(=O)=O | 2.21% (inactive) | 
19 | COC(=O)N(C(=O)N1CO[C@@]2(C(=O)OC)Cc3cc(Cl)ccc3C2=N1)c1ccc(OC(F)(F)F)cc1 | 1.35% (inactive) | 
20 | CCCCCCCCCCCCCCCC[N+](C)(C)C |  | 23.7 µM (active) and 43.6 µM (active) and 23.9 µM (active)

Row | Compound | cytotoxicity increase | Potency
21 | C[C@H]1O[C@@H](O[C@H]2[C@@H](O)C[C@H](O[C@H]3[C@@H](O)C[C@H](O[C@H]4CC[C@@]5(C)[C@H](CC[C@@H]6[C@@H]5CC[C@]5(C)[C@@H](C7=CC(=O)OC7)CC[C@]65O)C4)O[C@@H]3C)O[C@@H]2C)C[C@H](O)[C@@H]1O |  | inactive
22 | CCCOCC(=Nc1ccc(Cl)cc1C(F)(F)F)n1ccnc1 |  | 48.9 µM (active)
23 | N#CCc1ccc(Cl)cc1 | -12.9% (inactive) | 
24 | CCCCCCCCCCCCBr | 8.46% (inactive) | 
25 | N#Cc1c(-c2ccc(Cl)cc2)[nH]c(C(F)(F)F)c1Br |  | 49 µM (active)
26 | Cc1c(Cl)c(=O)oc2cc(OP(=O)(OCCCl)OCCCl)ccc12 | -10.1% [at 35.3 µM] (inactive) | 
27 | CC(=O)/C=C/c1ccc2c(c1)OCO2 | 5.49% (inactive) | 
28 | CC1CCC(C(C)C)C(OC(=O)c2ccccc2N)C1 (stereo not given) |  | 27.2 µM (active)
29 | CCOP(=S)(OCC)SCS(=O)(=O)C(C)(C)C | 11.5% (inactive) | 
30 | N#CCCC(Br)(C#N)CBr (stereo not given) |  | 49 µM (active)
31 | N#Cc1ccc(O)cc1 | -9.23% (inactive) | 
32 | CCCN(CCC)c1c([N+](=O)[O-])cc(S(N)(=O)=O)cc1[N+](=O)[O-] |  | 39.7 µM (active)
33 | Cc1cc(N=Nc2ccccc2C)ccc1N |  | 49 µM (active)
34 | BrC(Br)Br | -0.628% (inactive) | 
35 | CS(=O)(=O)c1ccc(C(=O)C2C(=O)CCCC2=O)c([N+](=O)[O-])c1 |  | 44.4 µM (active)
36 | C[As+](C)(C)CC(=O)[O-] | 1.76% (inactive) | 
37 | O=C(CCl)C(Cl)Cl |  | 24.8 µM (active)
38 | CN(C)C1CSSSC1 | 8.06% (inactive) | 
39 | CCCCCCCCc1ccc(O)cc1 |  | 19.6 µM (active)
40 | C[C@@H]1O[C@@H](O[C@@H]2C=C3CC[C@@H]4[C@H](CC[C@]5(C)[C@@H](c6ccc(=O)oc6)CC[C@]45O)[C@@]3(C)CC2)[C@H](O)[C@H](O)[C@H]1O | -5.74% [at 35.3 µM] (inactive) | 
